The whole screen tested about 5,500 compounds, of which about 2,000 (36%) were called active. Another 18% or so got no clear call; they are omitted. No stated cut-off is given here; in the data, active means normalized growth mostly below about 0.91 (no sharp cut-off); inconclusive means no clear call, values can overlap the other calls; inactive means mostly above about 0.92. This is one part of the list.
Assay: chemical genetic growth profiling, strain panel (AID 1159580);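 further: tested at 20 µM; growth read once vehicle control cultures reached saturation at 30 °C; 1 = growth at the plate median or of vehicle wells; lower values mean less growth of the strain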
Conditions: growth OD
[1] = S. cerevisiae deletion strains, locus YDL101C, strain DUN1, hits give low values
[2] = S. cerevisiae deletion strains, locus YHR030C, strain SLT2, hits give low values

Measured: normalized growth

N/C(=N/OC(=O)c1ccccc1Cl)c1cccc(CS(=O)(=O)c2ccc(Cl)cc2)c1
inactive: S. cerevisiae deletion strains, locus YAR019C, strain CDC15, hits give low values 0.993 | S. cerevisiae deletion strains, locus YBL105C, strain PKC1, hits give low values 0.975 | S. cerevisiae deletion strains, locus YBR135W, strain CKS1, hits give low values 0.981 | S. cerevisiae deletion strains, locus YBR136W, strain MEC1, hits give low values 0.986 | S. cerevisiae deletion strains, locus YBR160W, strain CDC28, hits give low values 0.981 | S. cerevisiae deletion strains, locus YDL017W, strain CDC7, hits give low values 0.984 | S. cerevisiae deletion strains, locus YDL028C, strain MPS1, hits give low values 0.991 | [1] 0.982 | S. cerevisiae deletion strains, locus YDL108W, strain KIN28, hits give low values 0.986 | S. cerevisiae deletion strains, locus YDL132W, strain cdc53, hits give low values 0.984 | S. cerevisiae deletion strains, locus YDL214C, strain PRR2, hits give low values 1.04 | S. cerevisiae deletion strains, locus YDR052C, strain DBF4, hits give low values 0.981 | S. cerevisiae deletion strains, locus YDR054C, strain cdc34, hits give low values 0.984 | S. cerevisiae deletion strains, locus YDR226W, strain ADK1, hits give low values 0.981 | S. cerevisiae deletion strains, locus YDR477W, strain SNF1, hits give low values 0.997 | S. cerevisiae deletion strains, locus YER123W, strain YCK3, hits give low values 0.995 | S. cerevisiae deletion strains, locus YER133W, strain GLC7, hits give low values 1 | S. cerevisiae deletion strains, locus YFL009W, strain cdc4, hits give low values 0.98 | S. cerevisiae deletion strains, locus YFL029C, strain CAK1, hits give low values 0.985 | S. cerevisiae deletion strains, locus YFR003C, strain YPI1, hits give low values 0.977 | S. cerevisiae deletion strains, locus YFR019W, strain FAB1, hits give low values 1.01 | S. cerevisiae deletion strains, locus YFR028C, strain CDC14, hits give low values 0.99 | S. cerevisiae deletion strains, locus YGR040W, strain KSS1, hits give low values 1 | S. cerevisiae deletion strains, locus YGR052W, strain FMP48, hits give low values 1.02 | S. cerevisiae deletion strains, locus YGR092W, strain DBF2, hits give low values 0.974 | [2] 1.12 | S. cerevisiae deletion strains, locus YHR079C, strain IRE1, hits give low values 1.09 | S. cerevisiae deletion strains, locus YHR082C, strain KSP1, hits give low values 1.13 | S. cerevisiae deletion strains, locus YHR205W, strain SCH9, hits give low values 0.984 | S. cerevisiae deletion strains, locus YIL147C, strain SLN1, hits give low values 0.988 | S. cerevisiae deletion strains, locus YJL095W, strain BCK1, hits give low values 0.973 | S. cerevisiae deletion strains, locus YJL128C, strain PBS2, hits give low values 0.985 | S. cerevisiae deletion strains, locus YJL157C, strain FAR1, hits give low values 1.01 | S. cerevisiae deletion strains, locus YJR016C, strain ILV3, hits give low values 0.999 | S. cerevisiae deletion strains, locus YJR066W, strain TOR1 (second series), hits give low values 0.982 | S. cerevisiae deletion strains, locus YJR066W, strain TOR1, hits give low values 1.07 | S. cerevisiae deletion strains, locus YKL048C, strain ELM1, hits give low values 0.996 | S. cerevisiae deletion strains, locus YKL067W, strain YNK1, hits give low values 1.01 | S. cerevisiae deletion strains, locus YKL101W, strain HSL1, hits give low values 1.01 | S. cerevisiae deletion strains, locus YKL193C, strain SDS22, hits give low values 0.983 | S. cerevisiae deletion strains, locus YKL203C, strain TOR2, hits give low values 1.07 | S. cerevisiae deletion strains, locus YLR113W, strain HOG1, hits give low values 0.996 | S. cerevisiae deletion strains, locus YLR133W, strain CKI1, hits give low values 1.02 | S. cerevisiae deletion strains, locus YLR403W, strain SFP1, hits give low values 0.987 | S. cerevisiae deletion strains, locus YML070W, strain DAK1, hits give low values 1.02 | S. cerevisiae deletion strains, locus YMR001C, strain CDC5, hits give low values 0.986 | S. cerevisiae deletion strains, locus YMR205C, strain PFK2 (second series), hits give low values 1 | S. cerevisiae deletion strains, locus YMR277W, strain FCP1, hits give low values 0.99 | S. cerevisiae deletion strains, locus YNL006W, strain LST8, hits give low values 0.994 | S. cerevisiae deletion strains, locus YNL020C, strain ARK1, hits give low values 1.02 | S. cerevisiae deletion strains, locus YNL161W, strain CBK1, hits give low values 0.988 | S. cerevisiae deletion strains, locus YNL183C, strain NPR1, hits give low values 1.04 | S. cerevisiae deletion strains, locus YNL207W, strain RIO2, hits give low values 0.98 | S. cerevisiae deletion strains, locus YNL222W, strain SSU72, hits give low values 0.981 | S. cerevisiae deletion strains, locus YNL307C, strain MCK1 (second series), hits give low values 0.968 | S. cerevisiae deletion strains, locus YOL078W, strain AVO1, hits give low values 0.986 | S. cerevisiae deletion strains, locus YOL136C, strain PFK27, hits give low values 1.03 | S. cerevisiae deletion strains, locus YOR061W, strain CKA2, hits give low values 1.01 | S. cerevisiae deletion strains, locus YOR119C, strain RIO1, hits give low values 1.08 | S. cerevisiae deletion strains, locus YOR231W, strain MKK1, hits give low values 1.01 | S. cerevisiae deletion strains, locus YOR329C, strain SCD5, hits give low values 0.994 | S. cerevisiae deletion strains, locus YPL031C, strain PHO85, hits give low values 1.01 | S. cerevisiae deletion strains, locus YPL153C, strain RAD53, hits give low values 0.994 | S. cerevisiae deletion strains, locus YPL204W, strain HRR25, hits give low values 1 | S. cerevisiae deletion strains, locus YPL209C, strain IPL1, hits give low values 0.981 | S. cerevisiae deletion strains, locus YPR025C, strain CCL1, hits give low values 0.988 | S. cerevisiae deletion strains, locus YPR106W, strain ISR1, hits give low values 1 | S. cerevisiae deletion strains, locus YPR111W, strain DBF20, hits give low values 0.988 | S. cerevisiae deletion strains, strain NNK1, hits give low values 0.99 | S. cerevisiae deletion strains, strain TSCII, hits give low values 0.988
active: S. cerevisiae deletion strains, locus YPL256C, strain CLN2, hits give low values 1.2 [resistant]

N/C(=N/OC(=O)C(Cl)Cl)c1cccc(Cl)c1Cl
inactive: S. cerevisiae deletion strains, locus YAL013W, strain DEP1, hits give low values 1.02 | S. cerevisiae deletion strains, locus YBR229C, strain ROT2, hits give low values 0.978 | [1] 0.943 | S. cerevisiae deletion strains, locus YDR150W, strain NUM1, hits give low values 1 | S. cerevisiae deletion strains, locus YEL061C, strain CIN8, hits give low values 0.997 | S. cerevisiae deletion strains, locus YGR078C, strain PAC10, hits give low values 0.973 | [2] 0.94 | S. cerevisiae deletion strains, locus YHR087W, strain rtc3, hits give low values 0.971 | S. cerevisiae deletion strains, locus YJR043C, strain POL32, hits give low values 0.979 | S. cerevisiae deletion strains, locus YJR075W, strain HOC1, hits give low values 0.925 | S. cerevisiae deletion strains, locus YKL190W, strain CNB1, hits give low values 0.982 | S. cerevisiae deletion strains, locus YLR039C, strain RIC1, hits give low values 0.936 | S. cerevisiae deletion strains, locus YLR058C, strain SHM2 (second series), hits give low values 0.968 | S. cerevisiae deletion strains, locus YLR085C, strain ARP6, hits give low values 1.04 | S. cerevisiae deletion strains, locus YLR262C, strain YPT6, hits give low values 0.921 | S. cerevisiae deletion strains, locus YML094W, strain GIM5, hits give low values 1.03 | S. cerevisiae deletion strains, locus YMR219W, strain ESC1, hits give low values 0.984 | S. cerevisiae deletion strains, locus YMR263W, strain SAP30, hits give low values 0.992 | S. cerevisiae deletion strains, locus YNL153C, strain GIM3, hits give low values 1.01 | S. cerevisiae deletion strains, locus YNL298W, strain CLA4 (second series), hits give low values 0.965 | S. cerevisiae deletion strains, locus YNL322C, strain KRE1, hits give low values 0.98 | S. cerevisiae deletion strains, locus YNR030W, strain Alg12, hits give low values 1 | S. cerevisiae deletion strains, locus YOL006C, strain TOP1, hits give low values 0.939 | S. cerevisiae deletion strains, locus YPL055C, strain LGE1, hits give low values 1.03 | S. cerevisiae deletion strains, locus YPL241C, strain CIN2, hits give low values 0.907 | S. cerevisiae deletion strains, locus YPR135W, strain CTF4, hits give low values 1.22 | S. cerevisiae strains, strain wild type, hits give low values 0.972
